This is a sample that favours compounds with a hit; in the whole collection about 5.7% have one here.
FAS TE block: FAS thioesterase domain inhibitors, primary screen, biochemical, fluorescence intensity, uHTS | inhibition, % at 15 µM | AID 602261, 2012 | recombinant FAS-TE, OMFH fluorogenic substrate, fluorescence endpoint | 360,000 compounds, 0.67% hits;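 active means compounds whose normalised, plate-corrected inhibition of enzyme fluorescence in the single-dose primary screen is 50% or more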
Target sequence (P49327 whole entry, looked up, the tested form may be a part): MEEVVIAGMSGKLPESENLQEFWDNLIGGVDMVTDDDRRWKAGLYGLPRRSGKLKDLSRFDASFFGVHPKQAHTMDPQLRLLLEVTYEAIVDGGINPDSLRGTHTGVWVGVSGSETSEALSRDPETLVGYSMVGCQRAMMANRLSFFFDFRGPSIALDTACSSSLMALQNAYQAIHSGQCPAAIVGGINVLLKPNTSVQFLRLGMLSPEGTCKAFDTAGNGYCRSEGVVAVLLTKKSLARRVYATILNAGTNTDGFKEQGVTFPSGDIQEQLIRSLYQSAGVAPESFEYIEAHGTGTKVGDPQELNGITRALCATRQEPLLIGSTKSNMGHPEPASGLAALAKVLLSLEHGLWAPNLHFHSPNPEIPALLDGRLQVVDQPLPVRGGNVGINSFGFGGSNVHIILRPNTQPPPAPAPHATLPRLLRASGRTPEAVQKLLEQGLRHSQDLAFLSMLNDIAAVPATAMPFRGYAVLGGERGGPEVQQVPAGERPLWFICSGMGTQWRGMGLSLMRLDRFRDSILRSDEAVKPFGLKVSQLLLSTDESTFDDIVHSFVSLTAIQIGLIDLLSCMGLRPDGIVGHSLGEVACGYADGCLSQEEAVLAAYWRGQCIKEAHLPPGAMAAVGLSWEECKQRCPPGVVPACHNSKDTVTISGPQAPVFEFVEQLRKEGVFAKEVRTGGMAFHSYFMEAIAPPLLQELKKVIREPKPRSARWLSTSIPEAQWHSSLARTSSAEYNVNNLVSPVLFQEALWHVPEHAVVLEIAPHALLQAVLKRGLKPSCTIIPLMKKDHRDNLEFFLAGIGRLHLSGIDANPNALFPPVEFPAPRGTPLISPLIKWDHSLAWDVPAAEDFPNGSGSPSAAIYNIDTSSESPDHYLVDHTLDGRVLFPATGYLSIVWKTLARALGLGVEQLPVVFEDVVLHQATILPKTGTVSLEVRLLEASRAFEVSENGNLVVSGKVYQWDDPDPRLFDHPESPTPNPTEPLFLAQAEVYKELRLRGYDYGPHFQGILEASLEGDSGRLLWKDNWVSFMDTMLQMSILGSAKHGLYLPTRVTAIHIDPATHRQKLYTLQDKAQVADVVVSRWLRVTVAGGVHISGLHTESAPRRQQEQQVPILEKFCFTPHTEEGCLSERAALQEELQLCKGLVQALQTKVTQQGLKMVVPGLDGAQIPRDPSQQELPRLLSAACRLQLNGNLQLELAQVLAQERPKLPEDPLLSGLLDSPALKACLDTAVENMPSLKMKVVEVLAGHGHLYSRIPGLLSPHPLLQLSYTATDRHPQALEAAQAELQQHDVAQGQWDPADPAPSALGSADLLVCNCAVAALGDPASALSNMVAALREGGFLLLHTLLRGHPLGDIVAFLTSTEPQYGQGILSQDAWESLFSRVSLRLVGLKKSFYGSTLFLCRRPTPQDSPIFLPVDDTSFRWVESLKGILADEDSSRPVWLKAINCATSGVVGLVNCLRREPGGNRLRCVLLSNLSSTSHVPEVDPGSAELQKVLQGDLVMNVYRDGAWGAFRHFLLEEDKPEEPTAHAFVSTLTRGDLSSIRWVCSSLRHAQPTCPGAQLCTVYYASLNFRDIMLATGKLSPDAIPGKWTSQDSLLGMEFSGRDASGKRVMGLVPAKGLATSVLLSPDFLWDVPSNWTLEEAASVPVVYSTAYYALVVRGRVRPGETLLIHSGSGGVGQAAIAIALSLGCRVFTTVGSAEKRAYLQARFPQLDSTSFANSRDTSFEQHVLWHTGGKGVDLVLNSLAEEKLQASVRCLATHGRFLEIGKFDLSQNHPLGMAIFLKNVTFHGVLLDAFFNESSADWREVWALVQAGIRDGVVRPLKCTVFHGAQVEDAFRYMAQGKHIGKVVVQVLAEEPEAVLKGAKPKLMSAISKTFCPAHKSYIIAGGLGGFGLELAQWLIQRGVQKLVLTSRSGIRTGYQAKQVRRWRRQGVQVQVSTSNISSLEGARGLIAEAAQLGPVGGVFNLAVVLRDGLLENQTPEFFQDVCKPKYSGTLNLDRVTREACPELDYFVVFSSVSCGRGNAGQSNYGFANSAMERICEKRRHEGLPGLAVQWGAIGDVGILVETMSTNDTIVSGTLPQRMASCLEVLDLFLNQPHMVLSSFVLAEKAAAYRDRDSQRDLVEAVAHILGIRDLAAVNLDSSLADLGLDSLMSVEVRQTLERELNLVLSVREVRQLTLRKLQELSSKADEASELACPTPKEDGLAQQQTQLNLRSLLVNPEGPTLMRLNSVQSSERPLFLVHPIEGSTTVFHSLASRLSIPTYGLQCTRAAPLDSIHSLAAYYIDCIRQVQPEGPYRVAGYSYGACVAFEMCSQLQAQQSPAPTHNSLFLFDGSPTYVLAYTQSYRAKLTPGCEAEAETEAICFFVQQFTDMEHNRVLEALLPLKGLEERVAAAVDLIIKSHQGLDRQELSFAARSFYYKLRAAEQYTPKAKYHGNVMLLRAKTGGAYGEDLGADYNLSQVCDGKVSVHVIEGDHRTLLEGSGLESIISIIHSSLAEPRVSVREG
GRIN3A LBD mod: binders of NR3A ligand-binding domain, primary screen, biophysical, differential scanning fluorimetry, uHTS; Glutamate receptor ionotropic, NMDA 3A (GRIN3A) ligand-binding domain; NR3A LBD differential scanning fluorimetry, Tm shift; 0% = protein alone, 100% = glycine-bound protein; Tm shift relative to glycine control, % at 25 µM; 340,000 compounds, 2.5% hits;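 active means melting temperature shift of at least 10% of the positive control shift, at one fixed dose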
MPTP block: mitochondrial permeability transition pore inhibitors, primary screen, biochemical, isolated mouse mitochondria, absorbance; Ca2+ swelling absorbance, 30 min; inhibition, % at 10 µM; 360,000 compounds, 1.4% hits;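 active means inhibition of 50% or more, scaled per plate between neutral and stimulator controls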
rCAG binder: binders of r(CAG) RNA repeats, primary screen, biochemical, fluorescence; 370,000 compounds, 1.3% hits; inhibition, % at 3 µM; r(CAG) RNA repeat, TO-PRO-1 dye displacement fluorescence; AID 651821, 2012;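 active means inhibition above the plate cutoff, the mean of all test compounds on that plate plus 3 SD, cut at about 35% in these data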;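 further: higher means more dye released from RNA so lower well fluorescence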
Myeloid diff MLP: induction of myeloid progenitor differentiation, primary screen, cell-based, flow cytometry, MLPCN library; ER-HoxA9 myeloid progenitors, lysozyme-GFP differentiation; calls only at 10 µM; 360,000 compounds, 1% hits; AID 624256, 2012;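 active means normalized GFP-positive differentiation at or above the plate's own cutoff, the solvent-only control mean plus 3 SD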;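 further: cells exposed to compound for four days before flow analysis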
Each line names hits and unclear results; the compound was inactive in the other large screens.

Cc1cccc(NS(=O)(=O)c2nnc(NC(=O)CC(C)C)s2)c1	none
C[C@H](NC(=O)c1[nH]cnc1C(=O)Nc1ccc(Cl)cc1)c1ccccc1	GRIN3A LBD mod 24.4
CSc1ccc(/C=N/NC(=O)c2cc(O)cc(O)c2)cc1	GRIN3A LBD mod 13
Cc1nc(SCC(=O)Nc2nc3ccccc3s2)c(C#N)c(C)c1C	none
CCc1nnc(NS(=O)(=O)c2ccc(NC(=S)Nc3ccc(F)cc3)cc2)s1	none
COc1ccc(OC)c(S(=O)(=O)NCC2CCN(C(=O)C(=O)c3cc4ccccc4o3)CC2)c1	none (no result: FAS TE block, GRIN3A LBD mod, MPTP block, Myeloid diff MLP)
O=C(CNS(=O)(=O)c1ccccc1F)NNC(=O)c1ccc(Br)cc1	none
COc1ccc(N(CC(=O)N2CCc3ccccc32)S(=O)(=O)c2c(C)nn(C)c2C)cc1	none
CC(=O)Nc1cccc(-c2nc3ccc(NC(C)=O)cc3s2)c1	GRIN3A LBD mod 16.1
O=C(CCN1C(=O)/C(=C\c2ccccc2)SC1=S)Nc1ccc(C(=O)O)cc1	none (no result: Myeloid diff MLP)
Cc1ccc(N(CC(=O)NCCc2ccccc2)C(=O)CCC(=O)Nc2cc(C)ccn2)cc1	none
COc1ccc(C(=O)Nc2nnc(Cc3ccc(OC)c(OC)c3)s2)cc1	none
COc1ccc(CCNC(=O)c2cc(C3CC3)nc3c2cnn3C(C)C)cc1OC	Myeloid diff MLP active
Cc1nn(C)c2ncc(C(=O)c3cc(F)ccc3O)cc12	none
CC(C)CC1NC(=O)N(CC(=O)Nc2ccc(-c3ccccc3)cc2)C1=O (stereo not given)	GRIN3A LBD mod 13
CCN(CC)Cc1c(O)ccc2occ(C(=O)c3ccc(OC)cc3)c12	none
CC(CC(=O)Nc1ccc2c(c1)c(=O)n(C)n2-c1cccs1)c1ccccc1 (stereo not given)	none (no result: GRIN3A LBD mod)
CCOC(=O)Cc1cc(-c2ccc(O)cc2)nc2ccc3ccccc3c12	GRIN3A LBD mod 18 (no result: Myeloid diff MLP)
CC(C)C[C@H]1COc2cc(Br)ccc2S(=O)(=O)N1Cc1ccc(F)cc1F	none (no result: FAS TE block, GRIN3A LBD mod, MPTP block, Myeloid diff MLP)
CCOc1ccc(NC(=O)c2ccc(NS(=O)(=O)c3cccs3)cc2)cc1	GRIN3A LBD mod 24
CCOc1ccc2nc(NC(=O)c3ccc(S(=O)(=O)N4CCOCC4)cc3)sc2c1	GRIN3A LBD mod 29.3
CCCCOc1cccc(C(=O)Nc2ccc(NC(=O)c3cccs3)cc2)c1	GRIN3A LBD mod 22
O=C(CN1CCN(S(=O)(=O)c2ccccc2)CC1)Nc1ccc([N+](=O)[O-])cc1	none
COc1ccc(C(=O)NC2CC2)cc1OC1CCN(Cc2cnn(C)c2C)CC1	none
CC(Oc1cccc(Cl)c1)C(=O)Nc1cc(Cl)ccc1N1CCOCC1 (stereo not given)	GRIN3A LBD mod 21
Cc1ccc(NC(=O)Nc2cccnc2)cc1Cl	GRIN3A LBD mod 31
O=C(O)CCCCN1C(=O)/C(=C\c2ccc(OCc3ccccc3)c(OCc3ccccc3)c2)SC1=S	none
COC(=O)[C@]12C[C@H](CC(=O)NCc3ccc(OC)c(OC)c3)C(=O)N(Cc3ccccc3)C1=C[C@H](C(C)(C)C)O[C@@H]2C	none (no result: FAS TE block, GRIN3A LBD mod, MPTP block, Myeloid diff MLP)
CC(=O)c1c(C)[nH]c(C(=O)Nc2cccc(S(=O)(=O)N3CCCC3)c2)c1C	none
C/C=C/c1ccc(OCCCCOc2c(OC)cccc2OC)c(OC)c1	none
O=C(N/N=C/C(Br)=C/c1ccccc1)c1cc(-c2ccco2)[nH]n1	GRIN3A LBD mod 22.2, Myeloid diff MLP active
O=C(CCn1nnc2ccccc21)N1CCN(Cc2ccc3c(c2)OCO3)CC1	none (no result: FAS TE block, GRIN3A LBD mod, MPTP block, Myeloid diff MLP)
CC(C)C(=O)Nc1ccc(NC(=S)NC(=O)c2cc3ccccc3o2)cc1	GRIN3A LBD mod 17
CCOC(=O)N1CCN(C(=O)C[C@H]2C[C@@]3(C(=O)OC)C(=C[C@H](C(C)(C)C)O[C@@H]3C)N(Cc3ccco3)C2=O)CC1	none (no result: FAS TE block, GRIN3A LBD mod, MPTP block, Myeloid diff MLP)
COc1ccc(-c2nnc(SCC(=O)N3CCCC3=O)n2N)cc1OC	GRIN3A LBD mod 19
CC1CN(C(C)C(=O)NNC(=O)c2ccc(F)cc2)CC(C)O1 (stereo not given)	Myeloid diff MLP active
Cc1cc(C)n(Cc2ccc(C(=O)NN)o2)n1	Myeloid diff MLP active
COc1ccc(S(=O)(=O)NC2CC2)cc1Br	Myeloid diff MLP active
Clc1ccc(-c2n[nH]c3c2CCC3)cc1Cl	none
COc1ccc(/C=C2\CCCC3C2=NN(C(=O)c2scnc2C)C3c2ccc(OC)c(OC)c2)cc1OC (stereo not given)	GRIN3A LBD mod 11
COc1ccc(-c2cc(-c3ccc(C)cc3)n[nH]2)c(O)c1	GRIN3A LBD mod 31
CC(=O)O[C@@H]1C=C[C@@H](C#Cc2ccc(C(C)(C)C)cc2)O[C@@H]1COC(=O)Nc1ccccc1	none (no result: FAS TE block, GRIN3A LBD mod, MPTP block, Myeloid diff MLP)

Screening data from PubChem.
